MCF10A rereplic – induces DNA re-replication in MCF 10a normal breast cells | MCF 10A DNA re-replication, Hoechst nuclear intensity, 48 h | 2.9% of 350,000 active | Potency, µM (series often up to 46.1 µM), for the others: at the top dose activity, positive = re-replication, usual class: activators | AID 624296; also: potency is read from the fitted curve at half-maximal effect; % of control where 0% means no effect; nearly all actives have a fitted effect of over 50% in size
IL1B secr inh – inflammasome signaling inhibition, IL-1 beta readout; AID 743279; THP-1 LPS/ATP IL-1B secretion, AlphaLISA, 16 h; stronger effect = lower value; 4.7% of 360,000 active; activity change, % at 57.5 µM; in the data active = activity change below about -50%; inconclusive = mostly about -30% to -49%; also: % is scaled to controls: 0 for no effect and ±100 for the full control effect
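Secreted IL-1B measured by AlphaLISA bead assay after 16 h compound exposure of THP-1 cells; compounds (final up to 57.5 uM) added 1 h before LPS (250 ng/mL) and ATP (1.25 mM) stimulation; lower signal means less secretion.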
Gal4-VP16 FLuc – Gal4-VP16 reporter inhibition counter-screen. 3.5% of 310,000 active. Drosophila S2 Gal4-VP16 UAS-luciferase, luminescence, 20 h. AID 2546. Potency, µM (series often up to 53.6 µM), for the others: top-dose activity, negative = inhibition, hits mostly inhibitors;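 also: Gal4-VP16 expression switched on by copper sulfate through the metallothionein promoter; potency is read from the fitted curve at half-maximal effect; % is scaled to controls: 0 for no effect and ±100 for the full control effect; nearly all actives have a fitted effect of over 50% in size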
SW480 rerep – DNA re-replication induction in SW480 cells; SW480 DNA re-replication, Hoechst DNA content imaging, 48 h; Potency, µM (doses to about 46.1 µM), inactives show at the top dose re-replication activation, hits mostly activators; 1.8% of 340,000 active; AID 624297; also: potency is read from the fitted curve at half-maximal effect; % of control where 0% means no effect; nearly all actives have a fitted effect of over 55% in size
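Hoechst fluorescence of nuclei (405 nm excitation, 500-530 nm emission) measured by plate-scanning imager after 48 hr compound exposure at 37 C; re-replication scored as increased number of nuclei with elevated intensity.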
RORg inh – ROR gamma (mouse) transcription inhibition. Drosophila S2 Gal4-RORgamma UAS-luciferase reporter, 20 h. Potency, µM (titrated, usually from 53.6 µM), without a hit: at the highest dose activity change, negative = inhibition, most hits filed as inhibitors. AID 2551. 5.4% of 310,000 active. P51450; also: potency is read from the fitted curve at half-maximal effect; % is scaled to controls: 0 for no effect and ±100 for the full control effect; nearly all actives have a fitted effect of over 60% in size
Target sequence (P51450 whole entry, looked up, the tested form may be a part): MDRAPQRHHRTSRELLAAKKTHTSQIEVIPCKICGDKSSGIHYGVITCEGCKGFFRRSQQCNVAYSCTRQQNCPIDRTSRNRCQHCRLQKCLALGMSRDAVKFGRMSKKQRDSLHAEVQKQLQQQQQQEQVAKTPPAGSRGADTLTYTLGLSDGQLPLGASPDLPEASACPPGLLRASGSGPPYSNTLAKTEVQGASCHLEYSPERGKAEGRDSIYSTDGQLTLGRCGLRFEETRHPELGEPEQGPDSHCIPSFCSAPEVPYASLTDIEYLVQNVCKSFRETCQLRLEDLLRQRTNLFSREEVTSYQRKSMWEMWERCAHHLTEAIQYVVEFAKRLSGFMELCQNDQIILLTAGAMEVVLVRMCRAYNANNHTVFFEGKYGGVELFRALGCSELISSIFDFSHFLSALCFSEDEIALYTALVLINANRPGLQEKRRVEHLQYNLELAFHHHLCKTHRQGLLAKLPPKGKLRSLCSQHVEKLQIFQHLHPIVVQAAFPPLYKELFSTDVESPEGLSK
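Drosophila S2 cells stably expressing Gal4-DBD/mouse RORγ fusion under metallothionein promoter plus UAS-luciferase; compound 1 h, then 700 uM CuSO4 induction for 20 h at ambient temperature; inhibition read as reduced luminescence.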
Active calls of the source: *; ? = inconclusive; . = no result given; [ ] = another dose, or the depositor's remark. Hits are enriched below; roughly 11% of the tested compounds scored in any of these assays. Unless noted, calls follow the shape of the dose curve; as a rule, active = well fitted curve in the direction sought with a large enough effect; inconclusive = small, poorly fitted or top-dose-only effect, or another doubt; inactive = no such curve, though single readings can be large; an effect the other way counts as inactive or inconclusive.

SMILES | MCF10A rereplic | IL1B secr inh | Gal4-VP16 FLuc | SW480 rerep | RORg inh
O=C(Cn1cc(F)c(=O)[nH]c1=O)c1ccco1 | . | 15 | . | . | .
CSc1cccc(NC(=S)N(CCCN2CCC(C)CC2)Cc2cccs2)c1 | ? | ? | 8%[10 µM] | 23% | 13µM*
O=C1N/C(=C/c2cccn2-c2ccc(F)cc2)C(=O)N1Cc1ccccc1F | 6% | -4 | -9% | -2% | 2%
CC1(C)CC(=O)C(C=Nc2ccc(O)c(N=CC3=C(O)CC(C)(C)CC3=O)c2)=C(O)C1 | -2% | 7 | -1% | -6% | -14%
CC(OC(=O)CC(C)c1ccccc1)C(=O)Nc1ccc(Cl)cn1 (stereo not given) | 5% | 4 | . | -3% | .
C/C(CC1CC(C)OC1=O)=N\NC(N)=S (stereo not given) | -5% | 22 | ? | ? | 8.9µM*
CC(C)(C)Nc1nc(Cl)nc(Nc2ccccc2)n1 | 16% | -65* | -6% | 0% | ?
COc1ccc(Nc2nc3nonc3nc2N2CCCCC2)cc1 | 17% | -4 | 4% | -3% | ?
COc1cc(NC(=S)N2c3ccccc3CC2C)cc(OC)c1 (stereo not given) | 13% | 31 | 18µM* | -1% | 8.9µM*
Cc1ccccc1NC(=S)Nc1ccccc1 | 0% | 17 | ? | ? | ?
Cn1nc(C(C)(C)C)cc1C(=O)O | 10% | 3 | 12% | -153% | -2%
Cc1ccc(/C=C/C(=O)c2ccc(N3CCOCC3)cc2)s1 | 14% | ? | ? | 3% | 1%
CCCn1c(=N)c(C(=O)NC2CCCC2)cc2c(=O)n3cccc(C)c3nc21 | 2.9µM* | -21 | -14% | 6.5µM* | ?
COc1ccc(/C=C2/CC/C(=C\c3ccc(OC)c(OC)c3OC)C2=O)c(OC)c1OC | 9% | -22 | -17% | ? | 1%
COc1ccc(C(=O)O)cc1S(=O)(=O)Nc1ccc(N2CCCCC2)cc1 | -25% | 8 | . | -9% | .
CCOc1ccc(C(NC(=O)CC)c2c(O)ccc3ccccc23)cc1 (stereo not given) | ? | 5 | -15% | 9.2µM* | 15%
NC(=O)CC(NC(=O)c1ccc(Br)cc1)c1ccc(N2CCC(Cc3ccccc3)CC2)c([N+](=O)[O-])c1 (stereo not given) | 8% | -13 | 20µM* | -2% | -6%
O=C(NC(=S)Nc1cc(Cl)ccc1O)c1cccc(Br)c1 | 19% | 14 | 3.5µM* | 11% | 1.3µM*
Cc1nc(SCC(=O)N2CCCCCC2)c2c(=O)n(C)c(=O)n(CC(C)C)c2n1 | ? | -29 | . | 0% | .
COc1cc2c(cc1OC)-c1cc(NC3CCCC3)nc(=O)n1CC2 | 2% | 1 | 2% | -5% | ?
CCCn1nnc(NC(=S)NC(=O)Cc2ccccc2)n1 | -4% | 90 | 1% | ? | 0.25µM*
Cc1nc2ccc(NC(=O)Nc3ccnc4cccnc34)cc2o1 | . | . | 5% | . | 39%
CCCOc1ccccc1C1NC(=O)NC(C)=C1C(=O)OCCOC (stereo not given) | 2% | -13 | 2% | -6% | 1%
O=C(CCCCC(=O)Sc1ccccc1)Sc1ccccc1 | 1% | -96* | . | 1% | .
C=C(C)CNC(=S)Nc1cccc(N)n1 | -9% | 14 | ? | 4% | 2.8µM*
SMILES | MCF10A rereplic | IL1B secr inh | Gal4-VP16 FLuc | SW480 rerep | RORg inh
CC(C)C[C@@H](CC(=O)N[C@@H](CCCN)CC(=O)N[C@@H]1CCNC[C@H]1C(=O)N[C@H](CC(=O)N[C@@H](CCC(=O)O)CC(=O)O)Cc1c[nH]c2ccccc12)NC(=O)[C@@H]1CNCC[C@H]1N | . | . | -1% | . | -8%
Cc1cc(O)c2c(c1)OC1(C)CCC3C(C)(C)CCCC34COC2C14 (stereo not given) | ? | . | ? | 2% | 3%
COc1ccc(OC)c(-c2cc(-c3cccnc3)nc(N)c2C#N)c1 | 12µM* | 16 | 3% | 6.5µM* | -15%
Cc1cc(NC(=O)CSc2nc3c(c(=O)n2-c2ccc(Br)cc2)SCC3)no1 | 8.2µM* | 57 | 4% | ? | -46%
CCCN(CCC)CC(O)CN(c1ccccc1)S(=O)(=O)c1ccc(C)cc1 (stereo not given) | 12% | -24 | -1% | ? | -4%
CCCn1ncc(CN2CCC(C(=O)Nc3cccc(-c4cccc(F)c4)c3)CC2)c1C | ? | -76* | -19% | ? | -15%
C=CCCC/C=C(/C)C(OCc1ccc(OC)cc1)C(CC/C=C(\C)C(N)=O)OC (stereo not given) | . | . | -11%[10 µM] | . | -9%[10 µM]
CCCc1cc(-c2n[nH]c(=S)n2C(C)c2ccccc2)cs1 (stereo not given) | 27% | 18 | 7.1µM* | 1% | 7.1µM*
COc1ccc(NC(=S)Nc2ccccc2F)c(OC)c1 | ? | -3 | -15% | -5%[9.22 µM] | 11µM*
Cc1cccc(Cc2cnc(NC(=O)c3ccc(C)o3)s2)c1 | 2.6µM* | -13 | ? | 6% | 10µM*
CN(CC(=O)Nc1ccccc1Cl)C(=O)Cn1cnc2ccc(Cl)cc2c1=O | -3% | 17 | . | -2% | .
CCOC(=O)[C@]12CCCC=C1N(Cc1cccc3ccccc13)C(=O)[C@H](CC(=O)NCc1cccc(C(F)(F)F)c1)C2 | . | -5 | . | . | .
Cc1ccc(C(=O)CSc2nc(C)cc(C)c2C(N)=O)cc1 | 154% | -52* | ? | -27% | -25%
Cc1scc(C(=O)N/N=C/c2ccc([N+](=O)[O-])o2)c1C | . | . | 7.1µM* | . | 4µM*
CC(C)(C)C(=O)Nc1ccc(C(=O)N/N=C/c2ccccc2OC(=O)c2ccc(Cl)cc2)cc1 | 12% | 3 | -4% | 2.6µM* | 5%
CCOC(=O)C1=C(C)Nc2ncnn2C1c1cccs1 (stereo not given) | 3% | 48 | 7% | -12% | -25%
CN(C)CCN(C(=O)/C=C/c1cccs1)c1nc2ccc(Br)cc2s1 | ? | 23 | -18% | ? | -32%
CN1CCN(S(=O)(=O)c2cnccc2N2CCN(c3cccc(Cl)c3)CC2)CC1 | -2% | -50* | -12% | -323% | ?
CCOC(=O)c1cc(C)n(-c2ccc(Cl)cc2)c1C | -6% | . | -1% | -36% | 1%
CCCn1nc([N+](=O)[O-])c(C(C#N)c2nc3ccccc3o2)c(Cl)c1=O (stereo not given) | ? | -82* | ? | -2% | -26%
